# PubChem BioAssay (EPA / NIEHS)
# Inconclusive results are not listed. Calls of active or inactive are those of the source. How the source made its calls: active means hit-call score of the fitted dose curve at least 0.9, where 1 is the maximum; inconclusive means response in the unintended direction; inactive means score below 0.9.
# Test: Tanguay_ZF_120hpf_YSE_legacy: (Legacy) Oregon State University Tanguay Lab 120 Hour Post-fertilization zebrafish Assay for Yolk Sac Edema (AID 2283634);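 on AC50: actives raise the incidence of yolk sac edema above the DMSO baseline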
# How it was run: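 Binary brightfield scoring of yolk sac edema at 120 hpf; DMSO baseline, gain-of-signal fitting. Dechorionated 5D larvae, one per well, static exposure 6–120 hpf, 28C, 0.64% DMSO. Dead embryos not scored.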
SMILES,outcome,AC50
Cc1cc(-c2ccc(N)c(C)c2)ccc1N,inactive,–
CCOC(=O)C(O)(c1ccc(Cl)cc1)c1ccc(Cl)cc1,inactive,–
ClC(Cl)=C(c1ccc(Cl)cc1)c1ccc(Cl)cc1,inactive,–
NS(=O)(=O)C(F)(F)C(F)(F)C(F)(F)C(F)(F)C(F)(F)C(F)(F)C(F)(F)C(F)(F)F,inactive,–
CC(c1ccc(O)cc1)(c1ccc(O)cc1)c1ccc(O)cc1,inactive,–
CN(C)CCO,inactive,–
c1cc2ccc3cccc4ccc(c1)c2c34,inactive,–
CCC(C)(c1ccc(O)cc1)c1ccc(O)cc1,–,41 µM (active)
ClC1=C(Cl)[C@]2(Cl)[C@@H]3[C@@H](Cl)[C@H]4O[C@H]4[C@@H]3C1(Cl)C2(Cl)Cl,inactive,–
Oc1ccc(C(c2ccc(O)cc2)(C(F)(F)F)C(F)(F)F)cc1,–,57.4 µM (active)
C=CC(=O)NCNC(=O)C=C,inactive,–
Cc1ccc(O)c(C)c1,inactive,–
CC(C)(O)C(=O)Nc1ccc([N+](=O)[O-])c(C(F)(F)F)c1,inactive,–
C[C@]12CCC(=O)C=C1CC[C@@H]1[C@@H]2CC[C@]2(C)C(=O)CC[C@@H]12,–,36.2 µM (active)
CC(C)C(=O)OCC(C)(C)C(OC(=O)C(C)C)C(C)C (stereo not given),inactive,–
O=NN(c1ccccc1)c1ccccc1,inactive,–
O=C(N[C@H]1CN2CCC1CC2)c1cc2ccoc2cn1,inactive,–
CO/C=C(/C(=O)OC)c1ccccc1COc1cccc(C(F)(F)F)n1,–,4.88 µM (active)
CCC(C)c1cc([N+](=O)[O-])cc([N+](=O)[O-])c1O (stereo not given),inactive,–
COS(=O)(=O)OC,inactive,–
Nc1ccc(-c2ccc(N)cc2)cc1,inactive,–
Cc1cccc([N+](=O)[O-])c1,inactive,–
O=C(O)C(F)(F)C(F)(F)C(F)(F)C(F)(F)C(F)(F)C(F)(F)C(F)(F)C(F)(F)F,inactive,–
CCCCCCCCCC[N+](C)(C)CCCCCCCCCC,inactive,–
ClC1=C(Cl)[C@]2(Cl)[C@@H]3[C@H]4C[C@H]([C@@H]5O[C@H]45)[C@@H]3[C@@]1(Cl)C2(Cl)Cl,–,72 µM (active)
Clc1ccc(Cl)cc1,inactive,–
Oc1c(Cl)c(Cl)c(Cl)c(Cl)c1Cl,inactive,–
C[C@]12CCC(=O)C=C1CC[C@@H]1[C@@H]2CC[C@@]2(C)[C@H]1CC[C@]2(C)O,inactive,–
O=C(NC(=O)c1c(F)cccc1F)Nc1cc(Cl)c(OC(F)(F)C(F)F)c(Cl)c1,inactive,–
Clc1ccc(C(c2ccccc2Cl)C(Cl)(Cl)Cl)cc1 (stereo not given),inactive,–
